Screening results from PubChem BioAssay.
PHOSPHO1 block = inhibitors of human PHOSPHO1 phosphatase; 290,000 tested, 1.1% active; inhibition, % at 13.3 µM; AID 1565; recombinant PHOSPHO1, absorbance phosphatase assay; Q8TCT1; in the data active means inhibition above about 60%
aDG glyco up = alpha-DG glycosylation activation; AID 624168; activation, % at 10 µM; Pro5-aDG cells, alpha-DG glycosylation AlphaScreen (IIH6); 0% Pro5, 100% B10-LARGE cell signal; 360,000 tested, 0.22% active;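 active means activation of at least 8% versus controls, or a plate z-score of at least 8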;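 further: Pro5 are CHO cells carrying HIG-tagged alpha-DG that lacks glycosylation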
ALR inh = blocks human ALR sulfhydryl oxidase activity; 290,000 tested, 3.8% active; purified ALR, DTT oxidation, H2O2 HRP-luminol luminescence; inhibition, % (concentration not given with the values); AID 485317; P55789;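 active means mean replicate inhibition above about 79%, with every replicate also reaching it, limit read from the data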
Target sequence (P55789 whole entry, looked up): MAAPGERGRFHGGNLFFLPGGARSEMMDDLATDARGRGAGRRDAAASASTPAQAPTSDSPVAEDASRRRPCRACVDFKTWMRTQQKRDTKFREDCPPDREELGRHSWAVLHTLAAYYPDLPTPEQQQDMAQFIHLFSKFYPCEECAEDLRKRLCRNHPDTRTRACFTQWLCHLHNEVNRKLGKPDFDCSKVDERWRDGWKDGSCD
rCAG binder = r(CAG) repeat RNA binding. TO-PRO-1 dye displacement fluorescence. inhibition, % at 3 µM. 370,000 tested, 1.3% active;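 active means inhibition above the plate cutoff, the mean of all test compounds on that plate plus 3 SD, cut at about 35% in these data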;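 further: 0% = DMSO alone and 100% = 100 µM mitoxantrone as full dye displacement; higher means more dye released from RNA so lower well fluorescence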
A3A deaminase = inhibitors of human APOBEC3A DNA deaminase; P31941; recombinant A3A, FAM/TAMRA ssDNA deamination fluorescence; inhibition, % at 20 µM; 330,000 tested, 0.41% active;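 active means at least 40% inhibition at 20 µM here, with at most 30% in a related deaminase screen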;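 further: plate controls were A3A with DMSO for no effect and wells lacking A3A enzyme for full effect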
Target sequence (P31941 whole entry, looked up): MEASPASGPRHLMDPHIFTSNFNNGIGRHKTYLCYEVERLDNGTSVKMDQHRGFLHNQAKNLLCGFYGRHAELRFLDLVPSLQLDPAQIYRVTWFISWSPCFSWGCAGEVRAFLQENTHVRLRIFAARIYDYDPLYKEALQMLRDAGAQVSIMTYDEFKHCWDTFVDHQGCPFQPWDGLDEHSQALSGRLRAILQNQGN
APOBEC3G inh = inhibitors of human APOBEC3G DNA deaminase. inhibition, % at 20 µM. 330,000 tested, 0.28% active. AID 493012. Q9HC16. recombinant A3G, ssDNA deamination FAM/TAMRA fluorescence;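 active means inhibition of at least 40% at 20 µM, with no more than 30% in the related APOBEC3A deaminase screen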;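 further: plate controls were DMSO wells with A3G for no effect and wells lacking A3G enzyme for full effect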
Active calls of the source: *; ? = inconclusive; nt = not tested or not shown. A selection: hits, their analogues and other compounds. The true share with any hit is near 5.4%.

SMILES	PHOSPHO1 block	aDG glyco up	ALR inh	rCAG binder	A3A deaminase	APOBEC3G inh
Cc1nc(SCc2ccc(C(=O)O)cc2)nc2c1CCCC2	16	0	96*	7	-1	-1
O=C(Oc1coc(CSc2ncccn2)cc1=O)c1ccco1	-2	0	?	-2	4	-5
CN(C)S(=O)(=O)c1cccc(-c2cn3cccnc3n2)c1	20	0	99*	3	0	-4
CCCC(=O)NC(=S)Nc1cccc2c(O)cccc12	38	0	91*	6	-2	-1
CC(=O)Nc1ccc(C2=NN(c3ccccc3)C(c3ccccc3)C2)cc1 (centres undefined)	nt	1	96*	7	-8	-8
CCOc1ccc2nc(N3CCCCCC3)sc2c1	-8	0	90*	nt	1	-6
CCSc1cc(C2C(C(=O)OC)=C(C)NC3=C2C(=O)CCC3)c(C)o1 (centres undefined)	102*	0	-37	-4	0	1
CCn1c(/C=C/c2c[nH]c3ccccc23)nc2ccccc2c1=O	41	1	9	5	-3	-12
CC1CCCN(C(=S)Nc2ccc(F)cc2)C1 (centres undefined)	8	0	-2	4	4	0
CCOc1ccc([C@@H]2CC=C(C(=O)O)CN2S(=O)(=O)c2ccc(C)cc2)cc1	nt	0	-9	27	-3	-10
NNC(=O)c1cccc(COc2ccc(Br)cc2)c1	1	0	97*	12	2	-5
CCC(=NNc1ccc([N+](=O)[O-])cc1[N+](=O)[O-])c1ccccc1	nt	0	nt	3	nt	nt
Cc1ccc(S(=O)(=O)N2CCCC2c2cccc3[nH]cc(C)c23)cc1 (centres undefined)	nt	nt	nt	3	nt	nt
CCN1C(=O)N(C(C)=O)[C@H]2C[C@H](C(=O)N3CCCC3)[C@H](C)[C@H](c3ccccc3)C[C@H]21	nt	nt	nt	0	nt	nt
Cc1cc(S(=O)(=O)Nc2ccc(N3CCOCC3)cc2)ccc1Br	23	0	75	4	-4	-12
COc1cc(/C=N/NS(=O)(=O)c2ccc(C)c([N+](=O)[O-])c2)ccc1O	13	0	99*	4	9	-13
COC(=O)[C@]12C[C@H](CC(=O)NCc3ccc(OC)c(OC)c3)C(=O)N(Cc3ccccc3)C1=C[C@H](COCc1ccccc1)O[C@@H]2C	nt	nt	nt	12	nt	nt
CCN(CC)CCCn1c2c(c(SCC(=O)Nc3ccc(F)c(F)c3)nc1=O)CCC2	nt	0	98*	-2	-1	-6
Cc1ccc(-c2ccc(/C=C3/NC(=O)NC3=O)o2)cc1[N+](=O)[O-]	23	0	nt	11	nt	nt
CC(=O)N1CCN=C1SCc1ccc(Br)cc1	10	0	96*	-3	3	1
COCCn1c(=S)[nH]c2ccc(N(C)C)cc2c1=O	98*	0	97*	3	-5	-5
O=C1NC(=O)C(=Cc2ccco2)S1	nt	0	nt	5	nt	nt
COC(=O)c1ccc(Cn2ccc3ccc(-c4ccc5ccn(C(=O)c6ccccc6C)c5c4)cc32)cc1	nt	nt	nt	7	nt	nt
CCN1CCN(C(=O)CCc2nnc(CCc3c[nH]c4ccccc34)o2)[C@@H](C)C1=O	34	0	-6	-3	-3	-6
O=C1NN(c2ccccc2)C(=O)/C1=C/c1ccc(Sc2ccc(Cl)cc2)o1	20	2.6*	10	31	2	-2
SMILES	PHOSPHO1 block	aDG glyco up	ALR inh	rCAG binder	A3A deaminase	APOBEC3G inh
COc1cccc(C(=O)Nc2ccccc2N2CCCC2)c1	-10	0	98*	5	1	3
O=C(O)c1cccc2c1-c1ccccc1/C2=N\Nc1ccccc1	39	0	99*	29	2	-1
O=C1c2ccccc2C(Nc2ccc3c(c2)OCCO3)N1Cc1ccc2c(c1)OCO2 (centres undefined)	2	0	98*	2	-6	-6
Nc1ccccc1SCc1csc(-c2ccc(Cl)cc2)n1	17	0	98*	0	-1	-8
O=C(CN1C(=O)CCC1=O)NNc1ccc2ccccc2c1	26	1	98*	9	-3	-6
Cc1cc(C)n(-c2cc(-n3nc(C)cc3C)ncn2)n1	-14	0	nt	-2	-3	-3
CNC(=O)c1sc(N2N=C3/C(=C\c4ccccc4)CCCC3C2c2ccccc2)nc1C (centres undefined)	nt	1	nt	7	nt	nt
COc1ccc(Cc2c(O)nc(SCC(=O)c3ccc(OC)cc3)[nH]c2=O)cc1	39	0	98*	8	-4	-8
CCCCCn1nnnc1C1(C)CN(S(C)(=O)=O)CC(=O)N1Cc1ccco1 (centres undefined)	nt	nt	nt	2	nt	nt
